Screening data from PubChem.
An excerpt weighted towards active compounds, which were near 11% of everything screened.
NS1 function inh: qHTS Assay for Inhibitors of Influenza NS1 Protein Function. 0.4% of 270,000 active. Potency, µM (doses to about 46.1 µM), for the others: at the top dose activity, positive = more growth. AID 2326, 2010; calls by dose curve; also: actives are rising curves; nearly all actives have a fitted effect of over 50% in size
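Read-out: OD600 growth recovery of NS1-expressing budding yeast. Cells grown overnight at 30C in -URA glucose medium, washed, resuspended and diluted 1:100 in 2% galactose assay medium, pH 6.0. Same strain lacking NS1 served as positive control.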
Pf growth 48h: Primary qHTS for delayed death inhibitors of the malarial parasite plastid, 48 hour incubation | 5.9% of 310,000 active | Potency, µM (highest dose often 28.7 µM), for the others: at the top dose activity change, negative = inhibition, hits mostly inhibitors | P. falciparum luciferase growth in erythrocytes, 48 h; also: % is scaled to controls: 0 for no effect and ±100 for the full control effect
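Parasite viability was followed by luminescence of a genomically integrated firefly luciferase. Cultures held 0.1% parasitemia at 2% hematocrit (final), incubated under 5% CO2 at 37 C.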
Sm TGR block: qHTS Assay for the Inhibitors of Schistosoma Mansoni Peroxiredoxins; Schistosoma mansoni thioredoxin glutathione reductase (TGR), Q962Y6; purified TGR, DTNB reduction, TNB absorbance 405 nm; Potency, µM (titrated, usually from 114 µM), without a hit: top-dose activity change, negative = inhibition, most hits filed as inhibitors; 3% of 360,000 active; AID 485364, 2010; also: % is scaled to controls: 0 for no effect and ±100 for the full control effect; nearly all actives have a fitted effect of over 60% in size
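First, TGR (20 nM dispensed) and NADPH were mixed with compound. Second, a 15 min room-temperature incubation followed. Third, further NADPH and then DTNB were added to start the reaction. Finally, TNB absorbance was monitored kinetically.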
AMA1-RON2 inh: qHTS for Inhibitors of AMA1-RON; Towards Development of Antimalarial Drug Lead: Primary Screen; AID 720542, 2013; Potency, µM (highest dose often 58.2 µM), for the others: at the top dose activity change, negative = inhibition, hits mostly inhibitors; AlphaScreen AMA1-biotinylated RON2 peptide binding; 0.2% of 360,000 active; Plasmodium falciparum AMA1 (3D7) - RON2 peptide interaction;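 also: 0% = vehicle wells and -100% = peptide control; nearly all actives have a fitted effect of over 45% in size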
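AMA1 (3D7) with his tag at 25 nM final met compounds first, then biotinylated RON2 peptide at 25 nM; detection used donor plus acceptor beads, 10 µg/mL apiece, read by AlphaScreen after 30 min at room temperature.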
Pf growth 96h: Primary qHTS for delayed death inhibitors of the malarial parasite plastid, 96 hour incubation; Potency, µM (series often up to 28.7 µM), for inactives: at the highest dose activity change, negative = inhibition, actives largely listed as inhibitors; P. falciparum luciferase reporter growth, 96 h; 6.9% of 320,000 active; also: % is scaled to controls: 0 for no effect and ±100 for the full control effect
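Infected RBCs, 2% Hct / 0.05% parasitemia final; luciferase-reporter P. falciparum; cpd 96 h, 37 C, 5% CO2; luciferase detection reagent; luminescence.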
* hit, by the source's call; u = inconclusive; x = not tested or not shown; [ ] = remark or other dose. Unless noted, calls follow the shape of the dose curve; as a rule, active = well fitted curve in the direction sought with a large enough effect; inconclusive = small, poorly fitted or top-dose-only effect, or another doubt; inactive = no such curve, though single readings can be large; an effect the other way counts as inactive or inconclusive. Potency is read from the fitted curve at half-maximal effect.

SMILES	NS1 function inh	Pf growth 48h	Sm TGR block	AMA1-RON2 inh	Pf growth 96h
CCCCc1n[nH]c(=S)n1Cc1ccc(C)cc1	x	u	2%	80%	u
Cc1ccc(NC(=O)c2c(C)noc2C)cc1S(=O)(=O)N1CCOCC1	x	x	x	9%	x
Cc1ccccc1-c1nc(CS(=O)CC(=O)NCCN2CCN(Cc3ccccc3)CC2)c(C)o1 (stereo not given)	-6%	-5%	-10%	0%	103%
COc1cccc(-c2nc(SCC(=O)Nc3ccc4c(c3)OCCO4)c(-c3ccc(C)cc3)[nH]2)c1	x	x	0%	x	x
CCOC(=O)/C(C#N)=C/c1c(N2CCN(Cc3ccc4c(c3)OCO4)CC2)nc2c(C)cccn2c1=O	5%	3.7µM*	1%	u	u
CSc1ccc(C(=O)C2CCCN(C(=O)c3nn(C)c(=O)c4ccccc34)C2)cc1 (stereo not given)	2%	16%	14µM*	14%	15%
O=c1[nH]c(C2CCCN(S(=O)(=O)c3ccccc3F)C2)nc2c1nnn2Cc1ccccc1Cl (stereo not given)	-1%	u	2%	8%	12µM*
Cc1nn(C)c(C)c1CS(=O)(=O)c1ccccc1	x	-4%	22µM*	-5%	56%
CCN(CC)Cc1c(C(=O)N/N=C/c2ccc(OCc3ccccc3C)cc2)nnn1-c1nonc1N	-17%	u	5%	-5%	u
CC1=C(C(=O)O)N2C(=O)C(NC(=O)c3nn(C)c(C)c3Cl)C2SC1 (stereo not given)	x	37%	0%	86%	24%
Cc1ccc(NC(=O)Cn2cccc2)c(C)c1	-3%	x	-6%	-13%	13µM*
CCCCCn1c2nc3ccccc3nc2c2c(=O)n(CC(C)C)cnc21	6%	x	-26%	-8%	2.9µM*
CCc1ccc(NS(=O)(=O)c2ccc3[nH]cc(C(=O)NCCCOC(C)C)c(=O)c3c2)cc1	x	x	-1%	x	x
CSc1nnc(-c2cccs2)n1-c1ccccc1	1%[9.22 µM]	-4%	2%	-30%	x
CCOC(=O)c1sc(=S)n(-c2ccccc2)c1N	17%	-18%	-5%	-5%	-9%
Cc1occc1C(=O)N/N=C/C=C/c1ccccc1	x	113%	-20%	74%	8%
CC(Oc1ccc(F)cc1)C(=O)Nc1cc(Cl)ccc1-n1cncn1 (stereo not given)	x	2.3µM*	-7%	9%	2.6µM*
COc1ccc(C)cc1NC(=O)CNc1ccccc1CN(C)C1CCCCC1	x	15µM*	3%	-9%	4.7µM*
Cc1ccc(Cl)cc1N1CCN(C(=O)CCn2c(=O)c3cccn3c3cccnc32)CC1	x	x	10%	x	x
C/C=C(/C)C(=O)O[C@@H]1c2c(ccc3ccc(=O)oc23)OC(C)(C)[C@@H]1OC(C)=O	x	x	x	1%	x
Cc1cccc2c1NC(=O)C21OCC(CO)([N+](=O)[O-])CO1 (stereo not given)	6%	7%	-22%	8%	2.6µM*
CCc1ccc(C(=O)c2cn(CC(=O)Nc3ccc(OC)c(Cl)c3)c3nc(C)ccc3c2=O)cc1	x	x	-5%	x	x
COCCC(C(=O)Oc1c(C(C)(C)C)cc(C)cc1C(C)(C)C)c1ccccc1 (stereo not given)	x	8.3µM*	-26%	2%	5.2µM*
CC[C@]12c3[nH]c4ccccc4c3CCN1C(=O)C(CC(=O)NCCC1=CCCCC1)C[C@@H]2C(=O)N1CCN(C(=O)C2CC2)CC1 (stereo not given in full)	x	x	x	5%	x
COc1ccccc1Nc1cc(C)nc2c(C)ccc([N+](=O)[O-])c12	1%	-14%	-9%	3.2µM*	u
SMILES	NS1 function inh	Pf growth 48h	Sm TGR block	AMA1-RON2 inh	Pf growth 96h
CCCCOC(=O)N1CCOCCOCCOCC1	3%	32%	-6%	-4%	11%
O=[N+]([O-])c1cc([N+](=O)[O-])c(Oc2ccc(Br)cc2Br)cc1NN1CCCCC1	-10%	59%	5%	-6%	12µM*
CCn1cc([N+](=O)[O-])c(C(=O)N2N=C(c3ccc4ccccc4c3)CC2c2ccccc2O)n1 (stereo not given)	u	8.3µM*	-1%	u	u
CCC(C)C1=CC(=Nc2c(C)n(C)n(-c3ccccc3)c2=O)C=C(C(C)CC)C1=O (stereo not given)	x	0%	-20%	-4%	29%
CCOC(=O)c1ccc(CC(=O)c2ccc(O)c(O)c2O)o1	12%	u	u	-19%	30%
CN(C)c1ccc(/C=C2\C(=O)NC(=O)N(CCc3ccc(F)cc3)C2=O)cc1	-31%	-4%	4µM*	3%	u
CCOc1cc(NC(=O)c2ccccn2)c(OCC)cc1NC(=O)c1cccc(C)c1	2%	-20%[1.15 µM]	4%	21%	12µM*
COc1ccc(NC(=O)CN(C)C(=O)/C=C/c2cn(-c3ccccc3)nc2-c2ccc(C)cc2)cc1	x	9.3µM*	-4%	-10%	13µM*
CCOC(=O)COc1c(OC)cc(Cl)cc1C1Nc2ccccc2C(=O)N1c1ccccc1 (stereo not given)	12%	x	-6%	6%	u
CCC1=C(OC(=O)N(CC)CC)N2C(=O)OC(=NCC(=O)OC)[C@]2(Cc2ccccc2)[C@H]2C1=CC[C@H]1C(=O)N(CC(=O)OC)C(=O)[C@H]12	-4%	12µM*	-7%	9%	u
Cc1cccc(N/C=C(\[N+](=O)[O-])S(=O)(=O)c2ccccc2)c1C	x	12µM*	-24%	4%	24%
COc1cccc(NC(=O)c2ccc(CN3CCc4ccccc4C3)cc2)c1	-25%	u	-20%	9%	u
COC(CN(C)C(=O)C1CCCN(S(=O)(=O)c2ccc3c(c2)oc(=O)n3C)C1)OC (stereo not given)	2%	7%	1%	0%	u
CCc1ccc(OCC(=O)NC2CCCCC2)c(Br)c1	3%	1%	2%	1%	12µM*
CCN(C(=O)CSc1nc2ccccc2c(=O)n1Cc1ccc(C)cc1)C1CCS(=O)(=O)C1 (stereo not given)	x	-2%	1%	4%	u
COc1cccc(C2=CC(c3cccc(OC)c3OC)n3nnnc3N2)c1 (stereo not given)	-33%	47%	40µM*	34%	u
O=C(CCNC(=O)C1CCN(S(=O)(=O)c2ccc(F)cc2)CC1)NCc1ccc(Cl)cc1	3%	12%	6%	17%	30%
